Results published in PubChem BioAssay.
Activity calls are given as the source filed them.

How the values were obtained:
[1] = system: Plasmodium falciparum Sir2 (PF13_0152, Sir2A); experiment: Plasmodium falciparum Sir2A binding compounds – biochemical, small-molecule microarray, 635 nm fluorescence, primary screen (AID 1098); conditions: fluorescence 635 nm, higher = more signal;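 note: score merges spot fluorescence intensity with its signal-to-noise ratio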
[2] = probe aDKK1 binding to arrayed compounds – biochemical, biotinylated probe, 635/667 nm fluorescence, primary screen (AID 1099); conditions: small-molecule microarray, higher = more signal;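 note: score merges 667nm spot fluorescence with signal to noise across triplicate slides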
[3] = probe aCHRDL2 binding to arrayed compounds – biochemical, biotinylated probe, 635/667 nm fluorescence, primary screen (AID 1100); conditions: small-molecule microarray, higher = more signal
[4] = change in splice reporter luminescence, either direction, cell-based, HEK293, spliceosome inhibition project, primary screen (AID 1101); conditions: HEK293 splicing luciferase reporter, 24 h, higher = more signal, called active from +8 up or from −8 down;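 note: HEK293 cells carrying a splicing-competent luciferase reporter gene; test concentration not given here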
[5] = molecular target: Fibroblast growth factor 10 (Homo sapiens) (UniProt O15520); experiment: compounds binding fibroblast growth factor 10 – biochemical, small-molecule microarray, 635 nm fluorescence, primary screen (AID 1102); conditions: FGF10 binding, fluorescence 635 nm, higher = more signal
[6] = system: glycogen synthase kinase-3 (GSK3A per assay name; protocol says GSK3B); experiment: compounds binding glycogen synthase kinase-3 – biochemical, small-molecule microarray, 635 nm fluorescence, GSK3A, primary screen (AID 1103); conditions: fluorescence 635 nm, higher = more signal; note: the record names both GSK3A and GSK3B
[7] = molecular target: Epidermal growth factor receptor (Homo sapiens) (UniProt P00533); experiment: compounds binding epidermal growth factor receptor – biochemical, small-molecule microarray, 635 nm fluorescence, primary screen (AID 1104); conditions: EGFR binding, higher = more signal;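 note: score merges 667 nm emission intensity with spot signal to noise over triplicate slides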
[8] = molecular target: Follistatin-related protein 3 (Homo sapiens) (UniProt O95633); experiment: compounds binding follistatin-related protein 3 – biochemical, small-molecule microarray, 635 nm fluorescence, primary screen (AID 1105); conditions: FSTL3 binding, higher = more signal;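 note: score merges emission near 667 nm and signal to noise per printed spot across three slides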
[9] = molecular target: Dickkopf-related protein 1 (Homo sapiens) (UniProt O94907); experiment: small molecules binding DKK1 protein – biochemical, small-molecule microarray, 635 nm fluorescence scan, primary screen (AID 1106); conditions: higher = more signal;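 note: score merges emission near 667 nm with signal to noise over three replicate slides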
[10] = system: Inhibin beta A chain (activin A); experiment: small molecules binding activin A – biochemical, small-molecule microarray, 635 nm fluorescence scan, primary screen (AID 1107); conditions: INHBA, higher = more signal;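 note: mouse activin A protein probed at 4.33 µg/mL on printed slides; score merges bound-protein fluorescence near 667 nm with spot signal-to-noise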
[11] = system: Human papillomavirus type 1a protein E7 (residues 44-93); experiment: small molecules binding HPV E7 44-93 – biochemical, small-molecule microarray, residues 44-93, 635 nm fluorescence, primary screen (AID 1108); conditions: fluorescence 635 nm, higher = more signal;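 note: E7 fragment applied at 1 µg/mL in TBST for 1 h at 4 C; score combines spot fluorescence with its signal to noise ratio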
[12] = hepatitis C replication reporter changes, two-sided – Huh7 cells, luciferase reporter, HCV replication inhibitor project, primary screen (AID 1109); conditions: Huh7 HCV replicon luciferase reporter, 48 h; higher = more signal;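 note: huh7 hepatoma cells harbouring a luciferase neomycin HCV replicon reporter; luciferase luminescence as measure of HCV replicon replication; test concentration not given here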
[13] = molecular target: Left-right determination factor 2 (Homo sapiens) (UniProt O00292); experiment: small molecules binding LEFTY2 protein – biochemical, small-molecule microarray, 635 nm fluorescence scan, primary screen (AID 1110); conditions: higher = more signal
[14] = molecular target: Calmodulin-1 (Homo sapiens) (UniProt P0DP23); experiment: small molecules binding calmodulin-1 with EGTA – biochemical, small-molecule microarray, Cy5-labelled CALM1, profiling panel (AID 1111); conditions: Cy5-CALM1 binding fluorescence, higher = more signal;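 note: labelled calmodulin applied in Tris saline Tween buffer holding calcium plus EGTA and DTT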
[15] = molecular target: Calmodulin-1 (Homo sapiens) (UniProt P0DP23); experiment: small molecules binding Ca-loaded calmodulin-1 – biochemical, small-molecule microarray, Cy5-labelled CALM1, plus calcium, artefact control for SMM control-protein annotation, profiling panel (AID 1112); conditions: Cy5-CALM1 binding fluorescence, higher = more signal;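 note: score merges spot fluorescence with signal to noise from triplicate slides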
[16] = probe aWnt5a binding to arrayed compounds – biochemical, biotinylated probe, 635/667 nm fluorescence, primary screen (AID 1113); conditions: small-molecule microarray, higher = more signal;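 note: score merges 667 nm fluorescence intensity with signal-to-noise per printed feature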
[17] = probe aShh binding to arrayed compounds – biochemical, biotinylated probe, 635/667 nm fluorescence, primary screen (AID 1114); conditions: small-molecule microarray, higher = more signal;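 note: probe is biotin-labelled aShh protein from a stem cell growth factor screen; measures binding of labelled protein to compounds printed on the slide; score merges feature fluorescence at 667 nm with signal-to-noise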
[18] = probe aNog binding to arrayed compounds – biochemical, biotinylated probe, 635/667 nm fluorescence, primary screen (AID 1115); conditions: small-molecule microarray, higher = more signal;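 note: probe is biotinylated aNog protein used at 0.15 µg/mL for 1 h at 4 C; z-score combines 667 nm fluorescence of each spot with its signal to noise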
[19] = molecular target: Torsin-1A-interacting protein 1 (Homo sapiens) (UniProt Q5JTV8); experiment: compound microarray binding of lysate hLAP1 – cell lysate, small-molecule microarray, COS7 lysate, 635/667 nm fluorescence, primary screen (AID 1116); conditions: 635 nm fluorescence, higher = more signal
[20] = molecular target: Alpha-bungarotoxin (Bungarus multicinctus) (UniProt P60615); experiment: compounds binding labelled alpha-BTX control protein – biochemical, small-molecule microarray, Alexa647 label, 635/667 nm fluorescence, artefact control for SMM control protein annotation, profiling panel (AID 1117); conditions: alpha-BTX-A647 binding fluorescence, higher = more signal
Alpha-bungarotoxin (Bungarus multicinctus), sequence (P60615 whole entry, looked up): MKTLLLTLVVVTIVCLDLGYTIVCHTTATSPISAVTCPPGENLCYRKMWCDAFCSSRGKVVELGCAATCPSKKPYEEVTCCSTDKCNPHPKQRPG

Epidermal growth factor receptor (Homo sapiens), sequence (P00533 whole entry, looked up): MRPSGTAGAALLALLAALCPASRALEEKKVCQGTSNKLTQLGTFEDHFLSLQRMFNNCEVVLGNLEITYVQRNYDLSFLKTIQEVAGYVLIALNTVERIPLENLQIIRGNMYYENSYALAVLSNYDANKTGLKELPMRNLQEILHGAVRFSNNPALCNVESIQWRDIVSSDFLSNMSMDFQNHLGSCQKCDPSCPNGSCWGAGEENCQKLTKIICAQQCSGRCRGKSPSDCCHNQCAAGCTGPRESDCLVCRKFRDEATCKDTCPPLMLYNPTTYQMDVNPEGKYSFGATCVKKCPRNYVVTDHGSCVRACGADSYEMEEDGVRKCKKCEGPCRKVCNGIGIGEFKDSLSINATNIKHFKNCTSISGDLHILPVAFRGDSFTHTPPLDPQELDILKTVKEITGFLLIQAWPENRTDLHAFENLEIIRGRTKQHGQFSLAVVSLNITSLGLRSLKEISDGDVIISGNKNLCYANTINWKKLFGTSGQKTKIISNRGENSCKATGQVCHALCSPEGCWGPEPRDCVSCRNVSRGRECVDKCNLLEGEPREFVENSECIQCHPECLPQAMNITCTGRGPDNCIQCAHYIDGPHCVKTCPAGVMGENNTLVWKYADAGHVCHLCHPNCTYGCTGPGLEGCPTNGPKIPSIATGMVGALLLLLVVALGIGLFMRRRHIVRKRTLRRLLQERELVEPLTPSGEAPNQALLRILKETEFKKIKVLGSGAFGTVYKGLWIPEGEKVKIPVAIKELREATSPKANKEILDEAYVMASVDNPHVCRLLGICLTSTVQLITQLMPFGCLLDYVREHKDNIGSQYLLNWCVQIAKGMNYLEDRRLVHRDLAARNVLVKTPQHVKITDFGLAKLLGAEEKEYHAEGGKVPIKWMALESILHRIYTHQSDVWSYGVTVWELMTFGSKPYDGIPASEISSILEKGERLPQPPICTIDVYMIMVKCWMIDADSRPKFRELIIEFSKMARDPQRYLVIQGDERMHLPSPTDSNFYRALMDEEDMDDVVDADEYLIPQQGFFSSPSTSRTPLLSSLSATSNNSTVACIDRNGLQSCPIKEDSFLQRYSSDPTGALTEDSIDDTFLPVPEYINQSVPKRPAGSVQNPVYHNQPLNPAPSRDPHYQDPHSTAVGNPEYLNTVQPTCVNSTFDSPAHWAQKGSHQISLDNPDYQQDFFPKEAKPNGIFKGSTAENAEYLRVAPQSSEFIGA
Follistatin-related protein 3 (Homo sapiens), sequence (O95633 whole entry, looked up): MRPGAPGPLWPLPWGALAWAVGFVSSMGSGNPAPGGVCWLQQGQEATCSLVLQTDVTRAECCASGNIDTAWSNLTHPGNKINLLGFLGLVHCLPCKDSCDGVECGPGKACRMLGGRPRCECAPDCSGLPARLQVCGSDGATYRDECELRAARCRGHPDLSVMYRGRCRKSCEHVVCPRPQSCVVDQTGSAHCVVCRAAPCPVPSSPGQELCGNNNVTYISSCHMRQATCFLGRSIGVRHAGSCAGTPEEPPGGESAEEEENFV
Fibroblast growth factor 10 (Homo sapiens), sequence (O15520 whole entry, looked up): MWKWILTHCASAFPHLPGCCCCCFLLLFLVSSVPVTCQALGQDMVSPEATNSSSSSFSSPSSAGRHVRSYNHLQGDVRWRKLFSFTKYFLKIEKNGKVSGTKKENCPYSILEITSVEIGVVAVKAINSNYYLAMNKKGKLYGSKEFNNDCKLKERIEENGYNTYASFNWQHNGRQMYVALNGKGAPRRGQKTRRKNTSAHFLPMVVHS
Torsin-1A-interacting protein 1 (Homo sapiens), sequence (Q5JTV8 whole entry, looked up): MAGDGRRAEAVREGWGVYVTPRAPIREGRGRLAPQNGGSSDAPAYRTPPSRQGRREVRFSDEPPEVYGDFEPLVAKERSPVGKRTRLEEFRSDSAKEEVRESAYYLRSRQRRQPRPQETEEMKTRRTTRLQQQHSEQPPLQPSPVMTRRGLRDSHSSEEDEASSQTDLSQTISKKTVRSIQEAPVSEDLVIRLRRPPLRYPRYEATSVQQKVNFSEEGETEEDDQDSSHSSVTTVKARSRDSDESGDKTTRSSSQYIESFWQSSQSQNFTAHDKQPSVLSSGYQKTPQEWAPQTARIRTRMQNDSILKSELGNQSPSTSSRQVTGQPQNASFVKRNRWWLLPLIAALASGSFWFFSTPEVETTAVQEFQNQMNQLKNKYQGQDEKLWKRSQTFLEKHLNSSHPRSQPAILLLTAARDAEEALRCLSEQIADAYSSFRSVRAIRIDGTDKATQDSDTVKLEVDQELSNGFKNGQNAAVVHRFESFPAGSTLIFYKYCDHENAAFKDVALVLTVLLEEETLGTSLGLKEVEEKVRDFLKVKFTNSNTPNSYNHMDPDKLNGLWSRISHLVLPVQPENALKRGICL
Dickkopf-related protein 1 (Homo sapiens), sequence (O94907 whole entry, looked up): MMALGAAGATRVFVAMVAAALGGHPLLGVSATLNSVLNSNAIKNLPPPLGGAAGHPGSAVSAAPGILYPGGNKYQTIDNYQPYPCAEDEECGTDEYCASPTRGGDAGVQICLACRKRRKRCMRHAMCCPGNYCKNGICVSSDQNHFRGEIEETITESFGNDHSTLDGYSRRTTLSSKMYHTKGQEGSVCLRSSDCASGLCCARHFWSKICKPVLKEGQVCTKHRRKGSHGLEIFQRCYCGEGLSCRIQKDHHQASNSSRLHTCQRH
Left-right determination factor 2 (Homo sapiens), sequence (O00292 whole entry, looked up): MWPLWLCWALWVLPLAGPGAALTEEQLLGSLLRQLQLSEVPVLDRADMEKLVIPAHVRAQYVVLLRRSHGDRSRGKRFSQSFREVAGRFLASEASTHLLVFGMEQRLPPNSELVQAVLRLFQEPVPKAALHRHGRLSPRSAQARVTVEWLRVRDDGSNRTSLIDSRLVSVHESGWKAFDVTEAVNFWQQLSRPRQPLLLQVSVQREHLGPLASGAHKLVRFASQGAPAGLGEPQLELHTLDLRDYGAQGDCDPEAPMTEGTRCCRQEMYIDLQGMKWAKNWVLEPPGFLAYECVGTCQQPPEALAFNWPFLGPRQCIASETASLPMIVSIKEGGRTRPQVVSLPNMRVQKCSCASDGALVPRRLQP

SMILES | composite z-score [1] | composite z-score [2] | composite z-score [3] | z-score [4] | composite z-score [5] | composite z-score [6] | composite z-score [7] | composite z-score [8] | composite z-score [9] | composite z-score [10] | composite z-score [11] | z-score [12] | composite z-score [13] | composite z-score [14] | composite z-score [15] | composite z-score [16] | composite z-score [17] | composite z-score [18] | composite z-score [19] | composite z-score [20]
NC(=O)N1C(=O)C2C(C1=O)C1C=C(c3ccc(CO)cc3)C2C(c2cccs2)N1Cc1cccc(OC(F)(F)F)c1 (stereo not given) | -0.148 | 0.799 | 1.02 | -1.99 (inactive) | 0.302 | -0.343 | -0.813 | 0.122 | 0.245 | 1.49 | 0.142 | -0.657 | -0.647 | 1.51 | 1.16 | 0.0573 | 0.275 | 0.596 | 1.13 | 0.611
CC(C)[Si]1(C(C)C)O[C@@H](c2ccccc2)c2cc(-c3ccc(-c4ccc(Cl)c(Cl)c4)o3)nc(-c3ccccc3)c21 | 0.735 | 0.0699 | 0.234 | 0.115 (inactive) | 0.353 | -0.514 | 0.0831 | 0.0331 | -0.172 | 0.756 | -0.342 | -1.55 | -0.115 | 0.487 | 0.0017 | -0.137 | -0.138 | 0.15 | -0.101 | 0.575
CC(C)C[C@@H]1NC(=O)[C@H](C(C)C)NC(=O)[C@@]23C(=O)N[C@@H](Cc4ccccc4)C2[C@H](C)[C@@]2(C)O[C@H]2C3/C=C/CC/C=C/CNC1=O (stereo not given in full) | 0.26 | -0.189 | -0.263 | -0.76 (inactive) | 1.16 | 0.94 | 0.467 | 1.37 | 0.384 | 1.35 | 1.35 | -1.41 | 0.413 | -0.245 | -0.736 | -0.117 | -0.283 | -0.397 | 0.268 | 0.705
O=C(OCc1ccccc1)C1=CCC2c3[nH]c4ccccc4c3C(=O)C1N2S(=O)(=O)c1ccccc1[N+](=O)[O-] (stereo not given) | 1.42 | 0.332 | 0.381 | -0.00197 (inactive) | 1.33 | 1.32 | 0.727 | 1.42 | 0.109 | 0.618 | 1.42 | -2.6 | 0.831 | 0.418 | -0.369 | 0.0597 | 0.14 | -0.549 | 0.432 | 0.584
CC(C)NC(=O)[C@@]1(C)c2ccccc2C(=O)N(Cc2cc(C(F)(F)F)cc(C(F)(F)F)c2)[C@H]1c1ccc(CO)cc1 | 1.2 | 0.0251 | 1.17 | 0.207 (inactive) | -0.609 | -0.589 | -0.584 | -1.13 | -0.788 | -0.0259 | 1.02 | -0.319 | -0.826 | 0.226 | 0.764 | -0.101 | -0.0398 | 1.07 | 0.454 | -0.361
O=C1OCCC/C=C\[C@H]2OC34C=CCN(Cc5ccccc5)C(=O)[C@H]3N(CCCO)C(=O)[C@@H]4C12 (stereo not given in full) | 1.26 | -0.0379 | 0.794 | 0.422 (inactive) | -0.967 | -0.972 | -1.55 | -1.57 | -1.66 | -0.583 | 0.0636 | -0.779 | -2.09 | -0.537 | 0.464 | -0.178 | -0.16 | -0.244 | 1.82 | -0.972
CCCC[C@H]1OB(O)C[C@H]2C1=C(COC)C[C@H]1C(=O)N(C)C(=O)[C@H]12 | 0.0079 | -0.252 | -0.599 | 0.377 (inactive) | 0.486 | -0.0431 | 0.12 | 0.564 | 0.281 | 0.687 | 0.343 | -0.918 | 0.358 | 0.223 | -0.596 | -0.152 | -0.0626 | -0.0496 | -0.321 | 1.16
NCCCCCCNC(=O)[C@@H]1C[C@@H]2C(=O)NCC(=O)N2[C@@H]1c1ccc(O)cc1 | 1.45 | -0.0828 | -0.0743 | -0.481 (inactive) | 1.05 | 1.3 | 0.574 | 1.3 | 1.6 | 0.802 | 1.29 | 0.279 | 1.14 | 0.584 | -0.0301 | -0.142 | 0.0469 | -0.566 | 0.715 | 1.41
COC(=O)[C@]1(CCC(=O)OC(C)(C)C)N=C(c2ccc(OCCCO)cc2)O[C@@H]1c1ccccc1CN=[N+]=[N-] | 1.09 | 1.09 | 1.07 | -1.03 (inactive) | 0.432 | -0.109 | -0.843 | -0.307 | -0.696 | 0.26 | -0.0058 | -3.32 | -0.684 | 0.884 | 0.367 | -0.0045 | 0.147 | 0.977 | 0.157 | 0.869
C[C@H]1NC(=O)[C@@]23C(=O)N[C@@H](Cc4ccccc4)C2[C@H](C)[C@@]2(C)O[C@H]2C3/C=C/C/C=C\CNC(=O)[C@@H]2CCCN2C1=O (stereo not given in full) | 0.466 | -0.192 | -0.575 | 0.856 (inactive) | 0.861 | 0.365 | 0.283 | 0.891 | 0.296 | 0.947 | 0.209 | 0.534 | 0.297 | 0.339 | -0.52 | -0.0593 | -0.0035 | -0.0841 | 0.159 | 0.368
C=CCOC(=O)[C@H]1[C@@H]2C(=O)O[C@@H](c3ccccc3)[C@@H](c3ccccc3)N2[C@@H](c2ccc(OCCOC(=O)[C@@H]3C[C@@H]4C(=O)N[C@@H](CCCCNC(C)=O)C(=O)N4[C@@H]3c3ccc(O)cc3)cc2)[C@]12C(=O)Nc1ccccc12 | 1.65 | -0.208 | -0.187 | -0.0104 (inactive) | 0.768 | 1.3 | 0.673 | 1.28 | 0.783 | 0.152 | 1.32 | -0.413 | 0.515 | 1.72 | 0.365 | -0.0704 | 0.196 | 0.45 | 0.622 | 2.51
CN(C)CCCC[C@@H]1NC(=O)[C@H]2C[C@@H](C(=O)NCCCCCCN)[C@@H](c3ccc(O)cc3)N2C1=O | 0.436 | 1.6 | 1.07 | -0.193 (inactive) | 1.52 | 1.29 | 0.247 | 1.41 | 0.644 | 1.17 | 1.23 | 0.251 | 1.48 | 1.67 | 0.921 | 0.257 | 0.109 | 1.59 | 1.74 | 2.75
COCCOC(=O)N1C(=O)[C@@]2(c3cc(C#CCC(C(=O)OC)C(=O)OC)ccc31)[C@H](c1ccccc1OCCO)N1[C@H](c3ccccc3)[C@H](c3ccccc3)OC(=O)[C@H]1[C@@H]2C(=O)N1CCN(c2ncccn2)CC1 | 0.875 | 0.231 | 0.237 | -0.397 (inactive) | 1.08 | 1.32 | 0.94 | 1.45 | 0.853 | 1.14 | 1.37 | -1.99 | 0.755 | 1.92 | 1.18 | 0.102 | 0.166 | 0.277 | 2.01 | 0.771
CCCC[C@@H]1C[C@H]1[C@@H](NC(=O)c1ccco1)c1ccccc1C(F)(F)F | -0.323 | 2.11 | 1.39 | -0.255 (inactive) | 0.3 | -0.291 | -0.127 | 0.449 | -0.316 | 1.49 | 0.209 | -1.42 | -0.23 | 1.75 | 1.2 | 0.948 | 2.6 | 2.94 | 0.58 | 1.84
Cc1ccc(S[C@]2(C(=O)NC3CC3)CC(=O)N(Cc3ccccc3)[C@@H]2c2ccc(CO)cc2I)cc1 | 0.562 | 0.0491 | 0.717 | -1.21 (inactive) | -0.794 | -0.281 | -1.34 | -1.37 | -1.59 | 0.5 | 0.477 | -1.9 | -1.2 | -0.351 | -0.149 | -0.0221 | -0.0794 | 0.503 | -0.0172 | -0.734
